# From PubChem BioAssay (NCI)
# Compounds without any hit were thinned out: in the full panel of roughly 83,000, 20% have a hit.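 Treatment: one concentration, 48 hours, 96-well format. Scoring: percent growth, with anything below 10 considered active.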 Unmarked numbers belong to inactive results. The source made the active and inactive calls.
# Test system: LOX IMVI melanoma
# Assay: NCI-60 one-dose screen, 48 h (100 = growth as untreated, 0 = no growth, -100 = all killed)
# Settings: 10 µM unless noted
row,Structure (SMILES),growth
1,S=c1sc2c(Cl)nc(-c3cccnc3)nc2n1-c1ccccc1,-52% (active)
2,C=C(C)[C@@H]1CC[C@]2(CO)CC[C@]3(C)[C@H](CC[C@@H]4[C@@]5(C)CC[C@H](NCO)C(C)(C)[C@@H]5CC[C@]43C)[C@@H]12,-99.8% (active)
3,CN(C)Cc1ccc(O)c(C(=O)O)c1,99.4%
4,CCCn1cc2c(=O)nc3sc(Cc4ccccc4)c(C)n3c2n1,94%
5,CN(/C(N)=N/N=C/c1c2ccccc2cc2ccccc12)C1CCCCC1,31.3%
6,CC(=O)n1nc(C(=O)OC(C)(C)c2ccccc2)c2ccccc21,91.2%
7,CS(=O)(=O)c1ccc(-c2cnn3ccc(-c4cccc(S(=O)(=O)C5CC5)c4)nc23)cc1,44.1%
8,COc1ccc(/C=C(\C#N)n2nnc3ccc(Cl)cc32)cc1,56.9%
9,Oc1c(Br)cc(Br)c2ccc(Cn3cc(-c4ccc(C(F)(F)F)cc4)nn3)nc12,11.5%
10,Cc1sc2nc(NCCc3c[nH]c4ccc(Cl)cc34)[nH]c(=O)c2c1C,26.5%
11,CCN1C(=S)N(c2ccccc2)C2NC(=S)N(/N=C/C=C/c3ccccc3OC)C21 (stereo not given),15.4%
12,CCN(C)S(=O)(=O)Nc1cccc(Nc2ncnc3cc(NC(=O)CCl)ccc23)c1Cl,-79% (active)
13,Cn1c(I)c(C#CCO[Si](C)(C)C(C)(C)C)c(=O)[nH]c1=O,99.9%
14,Nc1[nH]n2cc(-c3ccccc3)nc2c1N=Nc1ccc(S(N)(=O)=O)cc1,17.4%
15,COc1cc(OC)c(NC(=O)c2cc3ccccc3cc2O)cc1Cl,24.2%
16,Cc1cn(-c2cc(NC(=O)c3cccc(C#Cc4cccc5[nH]nc(N)c45)c3)cc(C(F)(F)F)c2)cn1,7.02% (active)
17,CCOC(=O)C/C(=N\Nc1cc(=O)[nH]c2ccc(Br)cc12)C(=O)OCC,94.4%
18,CS(=O)(=O)Nc1cc(-c2ccc3ncnc(Nc4ccc5c(cnn5Cc5ccc(F)cc5)c4)c3c2)cnc1Cl,18.3%
19,CCCCNC(=O)Oc1ccc(/C(=C(/C)Cc2ccc(OC)cc2)c2ccc(OCCN(CC)CC)cc2)cc1,74.9%
20,COc1ccc(-c2nc3c(ncc4ccc(=O)[nH]c43)s2)cc1,52%

row,Structure (SMILES),growth
1,COc1c(C(=O)Nc2ccc(C)c(Br)c2)ccc2ccccc12,95.1%
2,O=C(Nc1nc2ccccc2s1)c1ccc(F)cc1,101%
3,CN(C)c1ccc(C(=O)OCCCCCCl)cc1,102%
4,Cn1ccnc1C(=O)/C=C/c1ccc(CC(=O)Nc2cc(C(F)(F)F)cc(C(F)(F)F)c2)cc1,56.5%
5,c1ccc(-c2oc(-c3ccccc3)c(CN3CCCCC3)c2CN2CCCCC2)cc1,22.3%
6,O=C1/C(=C/c2ccccc2Br)COc2ccc(O)cc21,18.8%
7,COc1ccc(/C=C/C(=O)c2cc3c(N)c(C(=O)Nc4cccc5ccccc45)sc3nc2C)cc1,60.1%
8,CC(C)c1ccc(C(=O)Nc2sc3c(c2C(N)=O)CCC(=O)C3)cc1,4.43% (active)
9,C=C(C)[C@@H]1CC[C@]2(C(=O)N3CCOCC3)CC[C@]3(C)[C@H](CC[C@@H]4[C@@]5(C)C/C(=C/c6ccncc6)C(=O)C(C)(C)[C@@H]5CC[C@]43C)[C@@H]12,60%
10,Cc1cn(-c2cc(NC(=O)c3cncc(C#Cc4cnc(N)c5ncccc45)c3)cc(C(F)(F)F)c2)cn1,21.5%
11,Nc1nc2ccccc2c2c1S(=O)(=O)c1ccc(Cl)cc1C2=O,8.26% (active)
12,CCC(=C(c1ccc(OCCN2CCCCC2)cc1)c1ccc(OCCN2CCCCC2)cc1)c1ccc(Cl)cc1,-84.8% (active)
13,O=C1C(Cl)=C(Nc2ccc(S(=O)(=O)N3CCOCC3)cc2)C(=O)c2ccccc21,35.3%
14,COc1ccc(C/C(C)=C(\c2ccc(Cl)cc2)c2ccc(OCCN3CCCCC3)cc2)cc1,104%
15,COc1cc2c(cc1OC)C(C)N(S(N)(=O)=O)CC2 (stereo not given),102%
16,Cc1[nH]c(=O)[nH]c(=O)c1Br,104%
17,Clc1cccc(Nc2ncnc3ccc(-c4cnc5[nH]ccc5c4)cc23)c1,86.2%
18,CCCCNC(=O)Oc1ccc(/C(=C(/C)Cc2ccc(OC)cc2)c2ccc(OCCN3CCCC3)cc2)cc1,-66.9% (active)
19,C#CCOC(=O)/C=C/c1cn(-c2ccccc2)nc1-c1ccc(OC)cc1,83.6%
20,COC(=O)[C@]1(C)CCC[C@]2(C)[C@H]3C[C@H]4C(C(C)C)=C[C@]3(CC[C@H]21)[C@@H]1C(=O)CC[C@H](OCCC#N)[C@@H]14,90.3%

# Test system: SK-MEL-28 melanoma
# Assay: as above
# Settings: 10 µM unless noted
row,Structure (SMILES),growth
1,S=c1sc2c(Cl)nc(-c3cccnc3)nc2n1-c1ccccc1,-58.2% (active)
2,C=C(C)[C@@H]1CC[C@]2(CO)CC[C@]3(C)[C@H](CC[C@@H]4[C@@]5(C)CC[C@H](NCO)C(C)(C)[C@@H]5CC[C@]43C)[C@@H]12,-86.3% (active)
3,CN(C)Cc1ccc(O)c(C(=O)O)c1,119%
4,CCCn1cc2c(=O)nc3sc(Cc4ccccc4)c(C)n3c2n1,123%
5,CN(/C(N)=N/N=C/c1c2ccccc2cc2ccccc12)C1CCCCC1,48.8%
6,CC(=O)n1nc(C(=O)OC(C)(C)c2ccccc2)c2ccccc21,90.4%
7,CS(=O)(=O)c1ccc(-c2cnn3ccc(-c4cccc(S(=O)(=O)C5CC5)c4)nc23)cc1,69.7%
8,COc1ccc(/C=C(\C#N)n2nnc3ccc(Cl)cc32)cc1,71.4%
9,Oc1c(Br)cc(Br)c2ccc(Cn3cc(-c4ccc(C(F)(F)F)cc4)nn3)nc12,48.1%
10,Cc1sc2nc(NCCc3c[nH]c4ccc(Cl)cc34)[nH]c(=O)c2c1C,70.1%
11,CCN1C(=S)N(c2ccccc2)C2NC(=S)N(/N=C/C=C/c3ccccc3OC)C21 (stereo not given),47.8%
12,CCN(C)S(=O)(=O)Nc1cccc(Nc2ncnc3cc(NC(=O)CCl)ccc23)c1Cl,28.8%
13,Cn1c(I)c(C#CCO[Si](C)(C)C(C)(C)C)c(=O)[nH]c1=O,30.7%
14,Nc1[nH]n2cc(-c3ccccc3)nc2c1N=Nc1ccc(S(N)(=O)=O)cc1,45%
15,COc1cc(OC)c(NC(=O)c2cc3ccccc3cc2O)cc1Cl,53.6%
16,Cc1cn(-c2cc(NC(=O)c3cccc(C#Cc4cccc5[nH]nc(N)c45)c3)cc(C(F)(F)F)c2)cn1,23.5%
17,CCOC(=O)C/C(=N\Nc1cc(=O)[nH]c2ccc(Br)cc12)C(=O)OCC,107%
18,CS(=O)(=O)Nc1cc(-c2ccc3ncnc(Nc4ccc5c(cnn5Cc5ccc(F)cc5)c4)c3c2)cnc1Cl,16.7%
19,CCCCNC(=O)Oc1ccc(/C(=C(/C)Cc2ccc(OC)cc2)c2ccc(OCCN(CC)CC)cc2)cc1,82.8%
20,COc1ccc(-c2nc3c(ncc4ccc(=O)[nH]c43)s2)cc1,87.6%

row,Structure (SMILES),growth
1,COc1c(C(=O)Nc2ccc(C)c(Br)c2)ccc2ccccc12,93.3%
2,O=C(Nc1nc2ccccc2s1)c1ccc(F)cc1,114%
3,CN(C)c1ccc(C(=O)OCCCCCCl)cc1,103%
4,Cn1ccnc1C(=O)/C=C/c1ccc(CC(=O)Nc2cc(C(F)(F)F)cc(C(F)(F)F)c2)cc1,91.2%
5,c1ccc(-c2oc(-c3ccccc3)c(CN3CCCCC3)c2CN2CCCCC2)cc1,10.1%
6,O=C1/C(=C/c2ccccc2Br)COc2ccc(O)cc21,101%
7,COc1ccc(/C=C/C(=O)c2cc3c(N)c(C(=O)Nc4cccc5ccccc45)sc3nc2C)cc1,64.9%
8,CC(C)c1ccc(C(=O)Nc2sc3c(c2C(N)=O)CCC(=O)C3)cc1,7.57% (active)
9,C=C(C)[C@@H]1CC[C@]2(C(=O)N3CCOCC3)CC[C@]3(C)[C@H](CC[C@@H]4[C@@]5(C)C/C(=C/c6ccncc6)C(=O)C(C)(C)[C@@H]5CC[C@]43C)[C@@H]12,74%
10,Cc1cn(-c2cc(NC(=O)c3cncc(C#Cc4cnc(N)c5ncccc45)c3)cc(C(F)(F)F)c2)cn1,40.5%
11,Nc1nc2ccccc2c2c1S(=O)(=O)c1ccc(Cl)cc1C2=O,34.5%
12,CCC(=C(c1ccc(OCCN2CCCCC2)cc1)c1ccc(OCCN2CCCCC2)cc1)c1ccc(Cl)cc1,-97% (active)
13,O=C1C(Cl)=C(Nc2ccc(S(=O)(=O)N3CCOCC3)cc2)C(=O)c2ccccc21,47.5%
14,COc1ccc(C/C(C)=C(\c2ccc(Cl)cc2)c2ccc(OCCN3CCCCC3)cc2)cc1,101%
15,COc1cc2c(cc1OC)C(C)N(S(N)(=O)=O)CC2 (stereo not given),106%
16,Cc1[nH]c(=O)[nH]c(=O)c1Br,114%
17,Clc1cccc(Nc2ncnc3ccc(-c4cnc5[nH]ccc5c4)cc23)c1,96%
18,CCCCNC(=O)Oc1ccc(/C(=C(/C)Cc2ccc(OC)cc2)c2ccc(OCCN3CCCC3)cc2)cc1,-0.368% (active)
19,C#CCOC(=O)/C=C/c1cn(-c2ccccc2)nc1-c1ccc(OC)cc1,115%
20,COC(=O)[C@]1(C)CCC[C@]2(C)[C@H]3C[C@H]4C(C(C)C)=C[C@]3(CC[C@H]21)[C@@H]1C(=O)CC[C@H](OCCC#N)[C@@H]14,101%
